From PubChem BioAssay
Calls of active or inactive are those of the source.

Experiments:
[1] = target: Albumin (Bos taurus) (UniProt P02769); assay: compounds binding labelled BSA control protein – biochemical, small-molecule microarray, Alexa647 label, 635/667 nm fluorescence, artefact control for SMM control protein annotation, profiling panel (AID 1118); conditions: BSA-A647 binding, fluorescence 635 nm, higher = more signal;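 further: score merges 667 nm emission intensity and signal-to-noise per printed compound spot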
[2] = probe aXIP binding to arrayed compounds – biochemical, NeuroSMM set, 635/667 nm fluorescence, primary screen (AID 1119); conditions: small-molecule microarray, higher = more signal, called active from +8 up or from −8 down;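 further: probe is the protein aXip251-270 applied at 1 µg/mL to compound-printed slides; binding of probe to printed compounds measured as 667 nm fluorescence plus signal to noise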
[3] = probe aNOTCH3 binding on compound microarray – biochemical, small-molecule microarray, 635/667 nm fluorescence, primary screen (AID 1120); conditions: higher = more signal;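 further: probe is a biotin-tagged antibody raised against NOTCH3 rather than NOTCH3 protein; score merges spot fluorescence near 667 nm with spot signal to noise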
[4] = probe aNOTCH2 binding on compound microarray – biochemical, small-molecule microarray, 635/667 nm fluorescence, primary screen (AID 1121); conditions: higher = more signal;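 further: score merges feature fluorescence read at 667 nm with its signal to noise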
[5] = target: Carbonic anhydrase 2 (Homo sapiens) (UniProt P00918); assay: compounds binding carbonic anhydrase 2 – biochemical, small-molecule microarray, Alexa647-labelled CAII, profiling panel (AID 1122); conditions: CAII-A647 binding fluorescence, higher = more signal
[6] = COS7 lysate on small-molecule microarray, probe aHis, 635 nm (AID 1123); conditions: COS7 cell lysate, fluorescence, higher = more signal;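 further: z-score combines 667nm fluorescence intensity with signal-to-noise per printed compound spot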
[7] = probe aLAP1 signal on lysate-treated microarray – cell lysate, small-molecule microarray, COS7 lysate, primary screen (AID 1124); conditions: probe aLAP1, fluorescence, higher = more signal;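 further: lysate comes from COS7 cells expressing LAP1 and is applied at 0.3 µg/mL; score merges spot fluorescence near 667 nm with signal-to-noise over triplicate slides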
[8] = system: Sam68 (KHDRBS1); assay: compounds binding KHDRBS1 protein – biochemical, small-molecule microarray, 635 nm fluorescence, primary screen (AID 1125); conditions: higher = more signal;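 further: score merges 667 nm channel intensity with signal to noise over triplicate slides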
[9] = system: Chordin-like protein 2 (CHRDL2); assay: compounds binding chordin-like 2 – biochemical, small-molecule microarray, 635 nm fluorescence, primary screen (AID 1126); conditions: fluorescence 635 nm, higher = more signal;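 further: printed compound slides probed with Chrdl2 protein at 4 µg/mL for 1 h at 4 C; score merges 667 nm emission intensity with signal to noise over three replicate slides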
[10] = target: Concanavalin-A (Canavalia ensiformis) (UniProt P02866); assay: compounds binding concanavalin A lectin – biochemical, small-molecule microarray, Alexa647 label, 635 nm, artefact control for SMM control protein annotation, primary screen (AID 1127); conditions: ConA-A647 binding fluorescence, higher = more signal;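 further: z combines 667 nm emission intensity with signal-to-noise across three replicate slides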
Sequence of Concanavalin-A (Canavalia ensiformis) (P02866 whole entry, looked up): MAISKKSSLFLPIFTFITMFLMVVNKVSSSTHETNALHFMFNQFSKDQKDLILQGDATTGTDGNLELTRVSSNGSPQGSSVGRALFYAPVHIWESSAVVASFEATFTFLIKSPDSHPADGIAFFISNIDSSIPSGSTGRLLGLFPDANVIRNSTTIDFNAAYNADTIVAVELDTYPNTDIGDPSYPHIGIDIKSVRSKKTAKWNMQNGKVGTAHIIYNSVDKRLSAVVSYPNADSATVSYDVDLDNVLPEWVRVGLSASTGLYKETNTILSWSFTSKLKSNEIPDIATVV

Sequence of Albumin (Bos taurus) (P02769 whole entry, looked up): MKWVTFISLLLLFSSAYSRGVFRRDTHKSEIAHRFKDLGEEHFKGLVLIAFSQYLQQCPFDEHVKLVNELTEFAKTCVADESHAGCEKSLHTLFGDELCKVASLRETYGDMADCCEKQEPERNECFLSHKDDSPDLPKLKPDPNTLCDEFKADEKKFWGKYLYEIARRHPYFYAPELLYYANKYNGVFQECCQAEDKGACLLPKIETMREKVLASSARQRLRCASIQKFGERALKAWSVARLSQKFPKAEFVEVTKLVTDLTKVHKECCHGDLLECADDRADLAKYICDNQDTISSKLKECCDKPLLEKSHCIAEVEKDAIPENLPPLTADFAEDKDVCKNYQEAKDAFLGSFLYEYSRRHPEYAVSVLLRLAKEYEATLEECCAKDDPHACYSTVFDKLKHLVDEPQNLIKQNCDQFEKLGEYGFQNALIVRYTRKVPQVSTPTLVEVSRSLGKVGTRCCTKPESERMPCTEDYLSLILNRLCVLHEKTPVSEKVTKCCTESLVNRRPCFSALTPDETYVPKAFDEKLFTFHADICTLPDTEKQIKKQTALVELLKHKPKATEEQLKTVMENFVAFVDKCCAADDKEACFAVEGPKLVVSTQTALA

Row | SMILES | composite z-score [1] | composite Z-score [2] | composite z-score [3] | composite z-score [4] | composite z-score [5] | composite z-score [6] | composite z-score [7] | composite z-score [8] | composite z-score [9] | composite z-score [10]
1 | COCCCNC(=O)[C@@]1(Cc2ccccc2I)c2ccccc2C(=O)N(C2CCCCC2)[C@H]1c1ccc(CO)cc1 | 0.653 | 0.732 (inactive) | -0.0377 | -0.112 | 0.544 | 2.36 | 0.386 | 1.03 | -0.415 | 0.75
2 | CO[C@H]1O[C@H](CO)[C@@H](OC(=O)CCc2ccccc2)[C@@H]2OC(=O)[C@@H](Cc3ccc4ccccc4c3)C/C=C/C[C@H](Cc3ccc4ccccc4c3)C(=O)O[C@@H]12 | 0.199 | 0.128 (inactive) | -0.21 | -0.172 | 0.191 | 1.18 | 0.273 | -0.183 | -1.34 | 0.208
3 | C=CCOC(=O)[C@H]1[C@@H]2C(=O)O[C@@H](c3ccccc3)[C@@H](c3ccccc3)N2[C@@H](c2ccc(OCCOC(=O)[C@H]3C[C@H]4C(=O)NCC(=O)N4[C@H]3c3cccc(OCCO)c3)cc2)[C@]12C(=O)Nc1ccc(I)cc12 | -0.0037 | 0.642 (inactive) | 0.138 | -0.125 | 0.567 | 2.2 | 0.692 | 1.29 | 0.866 | 1.14
4 | Cc1cccc([C@H]2C[C@H]3C(Br)=C[C@@]2(CO)C(=O)[C@]32CO2)c1 | -0.155 | -0.288 (inactive) | -0.108 | -0.147 | 0.362 | 0.182 | -0.24 | 0.671 | -0.15 | -0.0472
5 | CC(C)c1ccc(NN2C(C(O)C3=C[C@H]4C[C@@H](C3)C4(C)C)C=CC3C(=O)N(c4ccccc4)C(=O)C32)cc1 (stereo not given in full) | 0.97 | 0.378 (inactive) | 0.333 | 0.248 | 0.662 | 2.04 | 1.09 | 1.17 | 0.4 | 1.12
6 | COCCOC(=O)N1C(=O)[C@@]2(c3ccccc31)[C@H](C(=O)Nc1nc3ccccc3s1)[C@H]1C(=O)O[C@H](c3ccccc3)[C@H](c3ccccc3)N1[C@@H]2c1ccccc1OCCO | 0.0171 | 0.0308 (inactive) | 0.291 | -0.0684 | 0.526 | 1.54 | 1.63 | 1.3 | 0.145 | 1.08
7 | CCOC(=O)C1=CC[C@@H](c2ccccc2)N(S(=O)(=O)c2ccc(C)cc2)[C@@H]1C#N | 0.118 | 0.4 (inactive) | 0.0112 | -0.026 | 0.518 | 1.87 | -0.0567 | 1.23 | -0.315 | 0.855
8 | Cc1c(NC(=O)/C(C#N)=C/C=C/c2ccc([N+](=O)[O-])cc2)c(=O)n(-c2ccccc2)n1C | 0.974 | 0.947 (inactive) | 0.144 | 0.0966 | 0.584 | 2.23 | 0.82 | 1.3 | 0.0495 | 1.04
9 | COCCCNC(=O)[C@]1(Cc2ccccc2CN=[N+]=[N-])N=C(c2ccc(OCCCO)cc2)O[C@@H]1c1ccccc1N=[N+]=[N-] | 0.835 | -0.217 (inactive) | 0.805 | 0.188 | 0.525 | 2.24 | 0.152 | 1.34 | -0.992 | 1.05
10 | CC[C@@H](O[Si](C#C[Si](C(C)C)(C(C)C)C(C)C)(C(C)C)C(C)C)c1cn([C@H](CO)Cc2ccccc2)nn1 | 0.239 | 0.133 (inactive) | -0.0077 | -0.0995 | 0.409 | 0.398 | 0.0485 | 1.09 | 0.414 | 0.346
11 | Cc1ccc(S[C@]2(C(=O)NCc3ccccc3)CC(=O)N(Cc3ccccc3Cl)[C@@H]2c2ccc(CO)cc2)cc1 | -0.447 | -0.608 (inactive) | -0.511 | -0.149 | 0.762 | 0.397 | 0.197 | 0.472 | -0.78 | 0.439
